Compound activity as filed in PubChem BioAssay.
D2 ag-1 = Beta-Arrestin HTS for Positive Allosteric Modulators of the Human D2 Dopamine Receptor: Agonists | D(2) dopamine receptor (Homo sapiens), P14416 | DiscoveRx PathHunter D2 beta-arrestin, luminescence, 90 min; 100% = 57 uM dopamine signal | activation, % (test concentration not listed) | 0.084% of 360,000 active | AID 624465, 2012; in the data active = activation above about 40%; inconclusive = between about 15% and that limit
Target sequence (P14416 whole entry, looked up): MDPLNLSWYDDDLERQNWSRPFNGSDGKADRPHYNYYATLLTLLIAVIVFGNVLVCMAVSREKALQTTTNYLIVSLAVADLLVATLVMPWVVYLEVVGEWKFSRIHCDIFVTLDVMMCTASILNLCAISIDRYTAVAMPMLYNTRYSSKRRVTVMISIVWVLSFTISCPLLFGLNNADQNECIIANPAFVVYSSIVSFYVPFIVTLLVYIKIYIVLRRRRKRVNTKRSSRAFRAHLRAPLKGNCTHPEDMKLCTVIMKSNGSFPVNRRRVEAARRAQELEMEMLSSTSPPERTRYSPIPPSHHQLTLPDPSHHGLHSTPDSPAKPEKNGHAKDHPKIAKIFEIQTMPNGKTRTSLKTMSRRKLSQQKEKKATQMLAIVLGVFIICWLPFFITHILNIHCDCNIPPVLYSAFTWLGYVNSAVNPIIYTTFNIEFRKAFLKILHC
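Agonist mode: compounds alone added to overnight-plated D2 PathHunter cells for 90 min at 37 C, with 57 uM final dopamine (EC100) defining full response. Beta-arrestin recruitment detected by chemiluminescent reagent, read after 1 h at ambient temperature.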
D2 PAM-1 = HTS Assay for Positive Allosteric Modulators of the Human D2 Dopamine Receptor: Primary Screen for Potentiators | D(2) dopamine receptor (Homo sapiens), P14416 | HEK293 T-REx D2, calcium flux, EC20 dopamine potentiation | potentiation, % at 10 µM | 0.34% of 340,000 active | AID 485347, 2010;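 active = potentiation over 3 SD above the plate norm, cut at about 30% in these data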
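Tetracycline-induced HEK293 T-REx cells force-coupled to calcium signalling expressed D2; compounds were pin-added after a 10 s baseline, read kinetically 180 s, then an EC20 dopamine challenge followed with a further 180 s calcium read.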
D2 PAM-2 = Beta-Arrestin HTS for Positive Allosteric Modulators of the Human D2 Dopamine Receptor: Potentiators. 0.23% of 360,000 active. D(2) dopamine receptor (Homo sapiens), P14416. DiscoveRx D2 beta-arrestin cells, luminescence, 90 min; 100% = 57 uM dopamine signal. potentiation, % (test concentration not listed). AID 624464, 2012; in the data active = potentiation above about 50%; inconclusive = mostly about 30% to 49%
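D2 cells co-treated with compound plus 50 nM dopamine (EC20) for 90 min at 37 deg C to detect potentiation. Beta-arrestin recruitment was read as enzyme-fragment luminescence after 1 h at ambient temperature. Full response was set by 57 uM dopamine.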
D2 ag-2 = HTS Assay for Allosteric Agonists of the Human D2 Dopamine Receptor: Primary Screen for Agonists; HEK293 T-REx D2 cells, calcium flux agonist mode; AID 485358, 2010; activation, % at 2 µM; 0.53% of 340,000 active; D(2) dopamine receptor (Homo sapiens), P14416;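 active = activation over 3 SD above normal in the single-dose calcium agonist read, cut at about 30% in these data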
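In this primary screen, compounds producing a positive calcium signal within 180 s of addition to tetracycline-induced, force-coupled HEK293 Trex D2 cells are flagged; cells are dye-loaded with a no-wash calcium kit beforehand.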
D2 antag = HTS Assay for Allosteric Antagonists of the Human D2 Dopamine Receptor: Primary Screen for Antagonists; HEK293 TREx D2 cells, calcium flux, dopamine EC80; D(2) dopamine receptor (Homo sapiens), P14416; inhibition, % at 10 µM; 2% of 340,000 active; in the data active = inhibition above about 30%; inactive = below that, where a call was filed
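Measurement of antagonist activity uses fluorescent calcium dye in inducible HEK293 T-REx D2 cells: 10 s baseline, compound addition with 180 s read, EC80 dopamine addition with a further 180 s read.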
A number is an active result; – = inactive; ? = inconclusive; · = not tested or not shown. Only some compounds are listed: those with a hit (about 2.4% of all), similar ones and a draw of the others.

SMILES | D2 ag-1 | D2 PAM-1 | D2 PAM-2 | D2 ag-2 | D2 antag
Cn1c(=O)[nH]c(=O)c2c1nc(N1CCOCC1)n2CCSc1nnnn1-c1ccccc1 | – | – | – | – | 37
O=C(Cn1c(NCCO)nc2ccccc21)c1ccc([N+](=O)[O-])cc1 | – | – | – | – | 30
CCCCNC(=O)Nc1ccc2c(c1)N(C)C(=O)c1ccccc1S2 | – | – | – | – | 46.3
CCCCc1nn2c(=O)cc(COC(=O)c3ccc(NC(=O)C4CCCCC4)cc3)nc2s1 | · | – | · | – | ·
CCCn1c(SCC(=O)N2CCc3ccccc32)nnc1-c1ccco1 | – | – | – | – | –
CCOc1ccccc1NC(=O)Cn1c(=O)nc(-c2ccccc2F)c2cc(Cl)ccc21 | · | – | · | – | ·
C=CCN1C(=O)CN=C1Nc1ccc(F)cc1 | – | – | – | – | 54.3
COc1ccccc1N1CCN(Cc2ccc(-c3ccccc3[N+](=O)[O-])o2)CC1 | – | – | – | – | 85.6
CCN(CC)CCCNc1oc(-c2ccc(OC)cc2)nc1C#N | · | – | · | – | ·
Cc1ccc(C)c(-c2nnc(NC(=O)Cc3ccc(F)cc3)o2)c1 | – | – | – | – | –
CC1CC(C)(C)NC(=S)N1CCC(=O)NCCc1ccc(Cl)cc1 (stereo not drawn) | – | – | – | – | 35
CCN1CCN(Cc2c(O)ccc3c(C)c(-c4ccc(OC)cc4)c(=O)oc23)CC1 | · | – | · | – | ·
Cc1ccc(-n2c(SCC(N)=O)nc3c(oc4ccccc43)c2=O)cc1C | · | – | · | – | ·
Cc1cccc(NC(=S)NC2CC3CCC(C2)N3Cc2ccco2)c1 (stereo not drawn) | – | – | – | – | 38.8
COC(=O)c1[nH]c2cccc(OC)c2c1NC(=O)CCN1CCN(c2ccccc2F)CC1 | · | – | · | 44.2 | 73.6
COc1ccc(OCC(=O)NNC(=O)c2cccs2)cc1 | – | – | – | – | –
COc1ccc(N(CC(=O)NCCSCc2ccc(C)cc2)S(=O)(=O)c2ccccc2)cc1 | – | – | – | – | 30.8
c1ccc(CCNCCCOc2cccc3ccccc23)cc1 | – | – | – | – | 35.2
CC(C)CCSc1nc2c(c(=O)[nH]c(=O)n2C)n1CCCc1ccccc1 | – | – | – | – | 35.3
COc1ccc(C(CNC(=O)C(CCSC)NC(=O)c2ccccc2Cl)N2CCCC2)cc1 (stereo not drawn) | – | – | – | – | –
Cc1cc(=O)oc2cc(NC(=O)c3ccc(OC(F)F)cc3)ccc12 | – | – | – | – | –
COCCCN1C(=O)c2[nH]nc(-c3ccccc3O)c2C1c1ccc(OC)cc1 (stereo not drawn) | · | – | · | – | ·
Cc1ccc(/C=N/NC(=O)Cn2nnc(N)n2)cc1 | – | – | – | – | 41
Nc1ccc2nc3c(=O)n(CCc4ccccc4)c(=O)[nH]c3nc2c1 | – | – | – | 95 | –
COc1ccc(-c2onc3ccc(Cl)cc23)cc1 | – | – | 104 | – | –
SMILES | D2 ag-1 | D2 PAM-1 | D2 PAM-2 | D2 ag-2 | D2 antag
COc1ccc(CCNC(=O)CCCn2c(=O)c3ccccc3n(Cc3ccccc3)c2=O)cc1OC | · | – | · | – | ·
O=S(=O)(c1cccc(Cl)c1)c1nnn2c1nc(NC1CCCC1)c1sccc12 | · | – | · | – | ·
CCCN1C(=O)/C(=C/c2ccc(N3CCOCC3)cc2)NC1=S | – | · | – | – | –
COc1cc2oc(=O)c(CC(=O)N3CCCCC3)c(C)c2cc1Cl | · | – | · | – | ·
Cc1cc(C)c2ccc(C)[n+]([O-])c2c1O | – | – | – | – | 37
CCCCN(C)CCCNC(=O)c1ccc2c(c1)N(CC)C(=O)c1ccccc1S2=O (stereo not drawn) | – | – | – | – | 70
CCCCNc1c(-c2ccc(OC)c(SC3CCCCC3)c2)nc2ccc(C)cn12 | 47.6 | · | – | · | ·
COc1ccc(N2CCN(C(=O)C34CCC(C)(C(=O)C3)C4(C)C)CC2)cc1 (stereo not drawn) | – | – | – | – | 37
COc1ccc(CC(=O)Nc2ccc(S(=O)(=O)NCC3CCCO3)cc2)cc1 (stereo not drawn) | – | – | – | – | 31.8
Cc1ccc(Cl)cc1NC(=O)Cn1cc(S(=O)(=O)Cc2ccccc2Cl)c2ccccc21 | · | – | · | – | ·
COC(=O)c1c(SC)nc2ccccc2c1OCc1ccccc1Cl | · | – | · | – | ·
COc1cccc(CNc2ncnc3c2nnn3C)c1 | · | – | · | – | ·
COc1ccc(CNC(=O)c2cc(-c3ccccc3OC)on2)cc1 | – | – | – | – | 91.3
COc1ccc(S(=O)(=O)c2nnn(-c3ccccc3F)c2C)cc1 | · | – | · | – | ·
CC(=O)Nc1ccc(N2C(=O)c3cccc4c(O)ccc(c34)C2=O)cc1 | – | – | – | 63.5 | –
Cc1ccnn2cc3c(=O)n(C)c(=O)n(C)c3c12 | · | 30.6 | · | – | –
CC(=O)NS(=O)(=O)c1ccc(NC(=O)c2cc(-c3cccs3)nc3ccccc23)cc1 | – | – | – | 37 | –
CSCCC(NS(=O)(=O)c1ccc2[nH]c(=O)c(=O)[nH]c2c1)C(=O)O (stereo not drawn) | – | – | – | – | 35.7
O=C(CSc1n[nH]c(-c2ccccc2Cl)n1)N1CCN(c2ccccc2)CC1 | · | – | · | – | ·
CCOC(=O)c1ccc[n+](CC(=O)Nc2cc(C(F)(F)F)ccc2Cl)c1 | – | – | – | – | 52.5
O=c1nc2ccccc2c2n1CC(CN1CCN(C(c3ccccc3)c3ccccc3)CC1)N2 (stereo not drawn) | – | – | – | – | 47
COc1ccc(N2CCN(C(=O)c3cccn3-c3nnc(N4CCCC4)s3)CC2)cc1 | · | – | · | – | ·
NC(N)=NCCCC(NC(=O)c1ccccc1)C(=O)Nc1ccc2ccccc2c1 (stereo not drawn) | – | – | – | – | 54
COc1cc(NC(=O)c2c(C)nn(-c3ccc(F)cc3)c2-n2cccc2)cc(OC)c1 | · | – | · | – | ·
OC(COc1ccc2cc(Br)ccc2c1)CN1CCN(c2ccccn2)CC1 (stereo not drawn) | 41 | – | ? | – | –
SMILES | D2 ag-1 | D2 PAM-1 | D2 PAM-2 | D2 ag-2 | D2 antag
Cc1ccc2occ(-c3cc(-c4ccc(F)cc4)nc4c3COc3ccc(F)cc3-4)c(=O)c2c1 | · | – | · | – | ·
Cc1ccc(C)c(N2C(=O)N(Cc3ccccc3C)c3ccccc3S2(=O)=O)c1 | · | – | · | – | ·
COC(=O)c1ccc2c(c1O)C(=O)c1ccccc1C2=O | – | – | 107 | – | –
Cc1nn(-c2ccccc2)c2c1N(CCCC(=O)NC(C)c1ccccc1)C(=O)CS2 (stereo not drawn) | · | – | · | – | ·
COc1ccc2c(c1)CC(C1(O)C(=O)Nc3ccccc31)C2=O (stereo not drawn) | – | – | – | – | –
Cc1ccc(CN2CCN(C(=O)C3CCC3)CC2)cc1 | – | – | – | – | –
